ALR H2O2 inh = inhibitors of human sulfhydryl oxidase ALR. purified ALR, DTT oxidation, H2O2 HRP-luminol luminescence. inhibition, % (no concentration beside the values). 290,000 compounds, 3.8% hits;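 active = mean replicate inhibition above about 79%, with every replicate also reaching it, limit read from the data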
Target sequence (P55789 whole entry, looked up): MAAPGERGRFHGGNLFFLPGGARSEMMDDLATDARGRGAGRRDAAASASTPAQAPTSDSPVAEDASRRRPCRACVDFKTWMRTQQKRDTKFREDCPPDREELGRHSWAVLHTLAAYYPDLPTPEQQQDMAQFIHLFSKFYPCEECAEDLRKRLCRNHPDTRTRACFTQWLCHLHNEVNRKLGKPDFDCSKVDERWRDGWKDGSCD
NSD2 inh = NSD2 (human) methyltransferase inhibition; NSD2 peptide methylation, AlphaScreen, 120 min; inhibition, % at 12.5 µM; 310,000 compounds, 0.54% hits; in the data active = inhibition above about 50%
Mot1-301 SUMO = blocks SUMOylation pathway, rescuing yeast Mot1-301 growth | AID 2716 | S. cerevisiae Mot1-301 growth rescue, ATP luminescence, 38.5C; percent above DMSO median, 100 means doubled | growth rescue, % at 18.8 µM | 320,000 compounds, 1% hits;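 active = every valid replicate shows activation above 250% relative to neutral control wells; inactive = the rest, any valid replicate at or below 250%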
Glyco luc inh = blocks N-linked glycosylation in D54 reporter cells; 360,000 compounds, 0.23% hits; D54 ERlucT glycosylation luciferase reporter, 24 h; percent of 100 nM tunicamycin response; AID 588692; reporter increase, % at 12.5 µM;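 active = mean luciferase reporter signal, scaled so untreated is 0 and the glycosylation-blocking control 100, at or above a set limit in every replicate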;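 note: luciferase carries N-glycosylation sites so blocking glycosylation raises the light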
CDK5 inh = blocks human CDK5/p35 kinase activity | Recombinant CDK5/p35, ADP-Glo luminescence, 60 min | inhibition, % at 10 µM | 330,000 compounds, 0.01% hits | AID 488839;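 active = highest replicate inhibition of at least 50% and at least 75% of replicates reaching 50%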
Casp6 inh = blocks human caspase-6 cleavage activity; P55212; purified caspase-6, Z-VEID-R110 cleavage fluorescence; inhibition, % at 12.5 µM; 350,000 compounds, 0.53% hits;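 active = mean inhibition across replicates at least about 35%, with every replicate also reaching that limit, limit read from the data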
Target sequence (P55212 24-179 limits assumed): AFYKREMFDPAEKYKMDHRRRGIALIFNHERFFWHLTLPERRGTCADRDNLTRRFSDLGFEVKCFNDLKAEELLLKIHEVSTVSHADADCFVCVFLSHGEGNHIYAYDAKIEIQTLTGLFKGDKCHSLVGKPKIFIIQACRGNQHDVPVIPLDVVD
Target sequence (P55212 194-293 limits assumed): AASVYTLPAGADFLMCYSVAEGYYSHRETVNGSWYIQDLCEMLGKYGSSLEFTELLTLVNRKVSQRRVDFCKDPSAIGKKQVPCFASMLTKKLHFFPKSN
Hits are given with their value; n = inactive; x = no result shown. The list is not random: actives were taken first. Their share in the collection is about 3.9%.

SMILES	ALR H2O2 inh	NSD2 inh	Mot1-301 SUMO	Glyco luc inh	CDK5 inh	Casp6 inh
Cc1cc(C(=O)Nc2nnc(-c3ccccc3)s2)no1	93.3	n	n	n	n	x
O=C(NCC[C@H]1CC[C@H](NC(=O)C2CCC2)[C@H](CO)O1)c1cc(Cl)cc(Cl)c1	x	x	x	x	x	n
Nc1oc2ccccc2c1C(=O)Cc1ccccc1O[C@@H]1O[C@H](CO)[C@@H](O)[C@H](O)[C@H]1O	90	x	n	n	n	n
CC1(C)CC2CC(C)(CN2C(=O)COC(=O)c2ccc(NC(=O)CC#N)cc2)C1 (stereo unspecified)	98	n	n	n	n	n
S=c1[nH]c(-c2ccccc2)cn1/N=C/c1ccncc1	n	n	n	n	n	n
CN(C)C(=O)[C@@H]1[C@@H](CO)[C@@H]2Cn3c(ccc(-c4ccncc4)c3=O)[C@@H]2N1Cc1ccccc1F	x	x	x	x	x	n
Oc1c(C(c2cccs2)N2CCN(c3ccccc3)CC2)sc2ncnn12 (stereo unspecified)	97	x	n	n	n	n
Cc1ccc(NC(=S)NCCCN2CCOCC2)cc1C	97.8	n	n	n	n	n
CN(C)C(=O)[C@H]1[C@H](CO)[C@H]2Cn3c(ccc(-c4cccc(F)c4)c3=O)[C@@H]1N2Cc1ccccc1	x	x	x	x	x	n
CCCCOc1ccc(-c2nnc(N)s2)cc1	n	n	n	n	n	n
Cn1cccc1C(=O)OCc1csc(-c2ccccc2)n1	96	n	n	n	n	x
O=C(CCc1nnc(CCCCc2ccccc2)o1)N1CCCC(O)C1 (stereo unspecified)	n	n	275.7	n	n	n
CCNC(=O)N1c2ccc(OCC)cc2C(C)=CC1(C)C	88	n	n	n	n	x
S=C(NCCCc1ccccc1)Nc1ccccc1Cl	n	n	n	n	n	n
Cc1cc(NCc2ccccc2)cc(=O)n1Cc1ccccc1	x	n	x	x	x	x
N#CC(=C1CCCC1)c1nc(-c2ccccc2)cs1	n	n	n	n	n	x
O=C(NC(=O)c1csnn1)Nc1ccccc1Cl	n	n	n	n	n	61
C[C@@H]1CN([C@@H](C)CO)S(=O)(=O)c2ccc(C3=CCCC3)cc2O[C@H]1CN(C)C(=O)CN(C)C	x	x	x	x	x	n
CC1(C)C(=O)Nc2ccccc2N1C(=O)COC(=O)c1ccc([N+](=O)[O-])o1	x	n	x	n	n	47.2
COc1ccc(Oc2c(OC)cc([N+](=O)[O-])c3ncccc23)cc1	x	n	x	n	n	n
Cc1nc(Nc2nc(-c3ccccc3)cc(=O)[nH]2)nc2ccccc12	n	n	n	103	n	n
CC(=O)SC(C[N+](=O)[O-])c1cn(C(C)=O)c2ccccc12 (stereo unspecified)	100	x	404	n	n	x
Cc1ccccc1OCC(=O)N/N=C/c1cn(Cc2ccccc2)c2ccccc12	n	n	n	n	n	x
CCOC(=O)CC(=O)CSc1nc2c(sc(=S)n2-c2ccc(C)c(C)c2)c(=O)[nH]1	x	n	n	n	n	n
CCNC(=O)[C@H]1[C@H](CO)[C@H]2Cn3c(ccc(-c4ccccc4F)c3=O)[C@@H]1N2CC	x	x	x	x	x	n
SMILES	ALR H2O2 inh	NSD2 inh	Mot1-301 SUMO	Glyco luc inh	CDK5 inh	Casp6 inh
O=C(/C=C\Nc1ccc2c(c1)OCO2)c1cccs1	96.1	n	n	n	n	n
CCCNC(=O)C[C@@H]1CC[C@@H]2[C@@H](COc3ccc(NC(=O)CCC)cc3C(=O)N2C)O1	x	x	x	x	x	n
Cc1cccc([C@@H]2[C@@H]3C(=O)N(Cc4ccccc4)C(=O)[C@@H]3[C@]3(Cc4ccccc4)C(=O)N(c4cccc(Cl)c4)C(=O)N23)c1	n	x	n	40.7	n	n
CCOC(=O)c1c(C)oc2c1c(CN1CCN(C(=O)OCC)CC1)c(O)c1ccccc12	x	n	n	n	n	n
N#Cc1cc(N)c(Nc2ccccc2)cc1C#N	n	x	n	n	n	x
CCN(CC)c1ccc(C2C(C(C)=O)C(=O)CC(C)(O)C2C(C)=O)cc1 (stereo unspecified)	99	n	n	n	n	x
S=c1[nH]nc(COc2ccccc2)n1/N=C/c1ccc(Br)s1	95.1	n	x	n	n	x
COc1ccc(C(=O)NC(=S)NNC(=O)c2cnccn2)cc1OC	97.5	n	n	n	n	x
O=C(Cn1ncc(Cl)c(Cl)c1=O)NCC1CCCCC1	95	n	n	n	n	n
O=C(NCCCO)c1ccc(CSc2nc3ccccc3c(=O)[nH]2)cc1	99.7	x	n	n	n	n
COc1cccc(-c2csc(N3CCN(CC(=O)Nc4ccc5c(c4)OCO5)CC3)n2)c1	x	x	n	n	n	n
O=c1oc2ccccc2n1CCn1c2ccccc2c2nc3ccccc3nc21	n	n	n	n	n	x
Cc1cc([N+](=O)[O-])cnc1NC(C)c1ccccc1 (stereo unspecified)	n	n	330.1	n	n	x
COc1ccc2c(c1)OC[C@H]1[C@H]2N2C(=O)c3cc(Cl)ccc3NC(=O)[C@@]2(C)[C@H]1c1ccccc1	n	x	n	n	n	x
O=C(CSc1nnc(-c2ccc3c(c2)OCCO3)o1)N1CCCC1	99	n	n	n	n	x
O=C(O)C[C@H]1C=C[C@@H](NC(=O)c2ccncc2)[C@H](CO)O1	x	x	x	x	x	n
O=C(N[C@H]1C=C[C@H](CC(=O)N2CCCCC2)O[C@@H]1CO)c1ccccn1	x	x	x	x	x	n
Cc1ccccc1S(=O)(=O)N1CC(=O)N2[C@H](C1)[C@H](c1ccc(C#CCC3CCCC3)cc1)[C@@H]2CO	x	x	x	x	x	n
N#CCC(=O)Nc1ccc(C(=O)OCC(=O)N(Cc2ccccc2)C2CCS(=O)(=O)C2)cc1 (stereo unspecified)	100	n	n	n	n	n
CC(C)Cn1c(SCc2nnc(-c3cccs3)o2)nc(O)cc1=O	98.1	n	n	n	n	x
CC(C)c1ccc(S(=O)(=O)Nc2ccc(O)c(Sc3ncn[nH]3)c2)cc1	99	n	n	n	n	n
Nc1ccccc1SC/C=C/CSc1ccccc1N	99	n	n	n	n	n
Cc1cccc(N2CCN(C(=O)c3ccc4c(c3)NC(=O)C(CSCc3ccc(F)cc3)N4)CC2C)c1 (stereo unspecified)	97	x	n	x	x	x
COc1ccc(OC)c(C=NN=Cc2cc(OC)ccc2OC)c1	x	n	x	n	x	n
COCCCNC(=S)N1CCN(c2ccccc2)CC1	97.1	n	n	n	n	n
SMILES	ALR H2O2 inh	NSD2 inh	Mot1-301 SUMO	Glyco luc inh	CDK5 inh	Casp6 inh
COc1ccc(NC(=O)CN2C(=O)NC3(CCCCCCC3)C2=O)cc1	x	n	x	n	n	n
C[C@@H]1CN([C@@H](C)CO)C(=O)Cc2cc(NC(=O)c3ccncc3)ccc2O[C@H]1CN(C)S(=O)(=O)c1ccc(Cl)cc1	x	x	x	x	x	n
O=S(=O)(c1ccc(F)cc1)N1CCN=C1SCc1cccnc1	98	n	n	n	n	n
O=C(C1CC1)N1CCCCN2[C@H](C1)[C@@H](c1ccc(C#CC3CC3)cc1)[C@@H]2CO	x	x	x	x	x	n
Cc1cccc(N/C=C/C(=C(C#N)C#N)N(C)C)c1	n	n	n	n	n	x
Cc1ccc(N2CCN(S(=O)(=O)c3cccs3)CC2C)cc1 (stereo unspecified)	99	n	n	n	n	n
Nc1ccc(C(=O)OCc2csc(-c3ccccc3)n2)cc1[N+](=O)[O-]	99	n	n	n	n	x
O=C1Oc2ccccc2C(=O)/C1=C\N1CCN(c2ccccc2)CC1	97.2	n	n	n	n	n

Screens: PubChem, Broad Institute
